Compound activity as filed in PubChem.
In the library only some 10% were active in any assay of this set; here they are far more common.
Luciferase inh: Firefly luciferase inhibition profiling of diverse chemical library using quantitative high-throughput screening; Luciferin 4-monooxygenase (Photinus pyralis), P08659; purified P. pyralis luciferase, luminescence, biochemical; Potency, µM (series often up to 115 µM), actives largely listed as inhibitors; hit rate 2.5% among 76,000; AID 1347043, 2019; also: nearly all actives have a fitted effect of over 65% in size
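Cell-free enzyme assay, 10nM P. pyralis luciferase, luciferin and ATP each at 10uM. Inhibition profiled over a 6-point titration, read as luminescence.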
HEK293 tox: Cytotoxic Profiling in HEK 293 Cell Line of Diverse Libraries Using Quantitative High-Throughput Screening. HEK 293 viability, ATP luminescence (CellTiter-Glo), 48-72 h. hit rate 6.6% among 94,000. Potency, µM (top dose mostly 115 µM), most hits filed as inhibitors; also: nearly all actives have a fitted effect of over 60% in size
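Read-out: CellTiter-Glo ATP luminescence. Cells: HEK 293, 250 cells/well. Exposure: 48 or 72 hr, 37 degree Celsius.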
GPT2 inhibitor: Primary qHTS assay for inhibitors of Glutamate pyruvate transaminase 2 (GPT2) | Alanine aminotransferase 2 (Homo sapiens), Q8TD30 | Recombinant GPT2, coupled pyruvate oxidase/HRP Amplex Red fluorescence | Potency, µM (series often up to 57.7 µM), hits mostly inhibitors | hit rate 0.25% among 100,000 | AID 1671188, 2021; also: nearly all actives have a fitted effect of over 60% in size
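Recombinant GPT2 (10ng/uL) with 250uM a-KG and 2mM L-alanine, 30 min at room temperature, in HEPES pH 7.5 buffer. Pyruvate detected by pyruvate oxidase/HRP/Amplex Red fluorescence after 30 min in the dark; AOA (50uM) as positive control.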
NPR1 antag: Natriuretic polypeptide receptor (hNpr1) antagonism - Primary qHTS | HEK293 hNpr1 GloSensor cGMP, ANP-stimulated luminescence | Potency, µM (doses to about 46.3 µM), usual class: inhibitors | hit rate 1.6% among 76,000 | AID 1347048, 2019; calls by dose curve; also: nearly all actives have a fitted effect of over 60% in size
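Compound pre-incubated 30 min at room temperature on GloSensor-loaded HEK293 cells stably carrying hNpr1 and the pGS-40F cGMP biosensor. Stimulation uses hNppA at 0.1 nM final; luminescence is taken at baseline and 20 min post-agonist.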
3T3 cytotox: Cytotoxic Profiling in NIH 3T3 Cell Line of Diverse Libraries Using Quantitative High-Throughput Screening; NIH 3T3 viability, CellTiter-Glo ATP luminescence, 48-72 h; Potency, µM (series often up to 96.7 µM), usual class: inhibitors; hit rate 4.3% among 94,000; AID 1345082, 2018; also: nearly all actives have a fitted effect of over 55% in size
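Viability of NIH 3T3 cells after 48 or 72 hr compound treatment at 37 °C was assessed by CellTiter-Glo, with luminescence imaged following a 10 min room-temperature step.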
NPR1 antag cnf: Natriuretic polypeptide receptor (hNpr1) antagonism - Confirmation; HEK293 hNpr1 cGMP GloSensor luminescence, ANP-stimulated; Potency, µM (highest dose often 57.6 µM), usual class: inhibitors; hit rate 76% among 1,400; shares compounds with NPR1 antag; calls by dose curve; also: nearly all actives have a fitted effect of over 70% in size
Npr2 selectivity: Natriuretic polypeptide receptor (hNpr2) antagonism - Subtype selectivity assay | shares compounds with NPR1 antag | HEK293 hNpr2 GloSensor cGMP luminescence, CNP-stimulated | Potency, µM (series often up to 57.6 µM), most hits filed as inhibitors | hit rate 67% among 1,400 | AID 1347046, 2019; calls by dose curve; also: nearly all actives have a fitted effect of over 70% in size
FLuc inh counter: Natriuretic polypeptide receptor (hNpr1) antagonism - Confirmation firefly luciferase (FLuc) inhibition counterscreen; shares compounds with NPR1 antag; purified FLuc enzyme, luminescence, Km substrate; Potency, µM (series often up to 57.6 µM), actives largely listed as inhibitors; hit rate 0.7% among 1,400
GloSensor cGMP: Natriuretic polypeptide receptor (hNpr1) antagonism - Counterscreen GloSensor control cell line. Potency, µM (titrated, usually from 57.6 µM), hits mostly inhibitors. hit rate 69% among 1,400. HEK293 GloSensor cGMP, SNP-stimulated, luminescence. shares compounds with NPR1 antag. AID 1347051, 2019; calls by dose curve; also: nearly all actives have a fitted effect of over 70% in size
Each line names hits and unclear results; the compound was inactive in the other large screens (follow-up assays come after a bar, where shown). Unless noted, calls follow the shape of the dose curve; as a rule, active = well fitted curve in the direction sought with a large enough effect; inconclusive = small, poorly fitted or top-dose-only effect, or another doubt; inactive = no such curve, though single readings can be large; an effect the other way counts as inactive or inconclusive.

Cc1ccccc1-c1cnc2[nH]cc(CC(=O)N3CCCC3)c2c1	HEK293 tox 89µM, NPR1 antag 3.5µM, 3T3 cytotox inconclusive | NPR1 antag cnf 7.9µM | Npr2 selectivity 11µM | FLuc inh counter inactive | GloSensor cGMP 7µM
O=C(CCc1nc2ccccc2s1)N1CCCC(c2nc(C3CCOCC3)no2)C1 (centres undefined)	HEK293 tox inconclusive | NPR1 antag cnf inactive | Npr2 selectivity inactive | FLuc inh counter inactive | GloSensor cGMP inactive
O=C1CCC2(CCN1Cc1ccccc1)CCN(S(=O)(=O)c1cccs1)CC2	HEK293 tox inconclusive, NPR1 antag inconclusive, 3T3 cytotox inconclusive | NPR1 antag cnf inconclusive | Npr2 selectivity inactive | FLuc inh counter inactive | GloSensor cGMP inconclusive
C=CCOC(=O)C1=C(C)N=C2SC=C(CC(=O)N3CCCC3)N2C1c1ccccc1Cl (centres undefined)	HEK293 tox inconclusive, NPR1 antag 12.6µM | NPR1 antag cnf 24.3µM | Npr2 selectivity 24.3µM | FLuc inh counter inactive | GloSensor cGMP inconclusive
CCc1cnc(N2CCC(COc3ccc4c(cnn4CC[S+](C)(=O)[O-])c3)CC2)nc1	HEK293 tox inconclusive, NPR1 antag 8.91µM | NPR1 antag cnf 8.62µM | Npr2 selectivity 9.68µM | FLuc inh counter inactive | GloSensor cGMP 6.85µM
COc1ccc(C2Cn3cnc(C(=O)N4CCC(C(=O)NCCc5ccccc5)CC4)c3CO2)cc1 (centres undefined)	none
COc1cccc(CNC(=O)c2ccc3c(c2)CC(=O)N3Cc2cccc(F)c2)c1OC	Luciferase inh inconclusive, HEK293 tox inconclusive, 3T3 cytotox inconclusive
CC1=C(C(=O)OC(C)C)C(c2ccccc2F)N2C(CC(=O)N3CCCC3)=CSC2=N1 (centres undefined)	NPR1 antag inconclusive | NPR1 antag cnf inconclusive | Npr2 selectivity inconclusive | FLuc inh counter inactive | GloSensor cGMP inconclusive
CCn1c2c(c(=O)n1-c1ccccc1)CCN(C(=O)c1ccc(Oc3ccccc3)cc1)C2	HEK293 tox inconclusive, NPR1 antag 8.9µM, 3T3 cytotox inconclusive | NPR1 antag cnf 8.6µM | Npr2 selectivity 11µM | FLuc inh counter inactive | GloSensor cGMP 7.7µM
N#Cc1cccc(-c2cn3cc(C(=O)NCCc4ccc(Cl)cc4)nc3s2)c1	HEK293 tox inconclusive (no result: Luciferase inh, NPR1 antag)
CN(C)c1cccc(Oc2nnnn2[C@H]2CO[C@H]3[C@@H]2OC[C@@H]3NC(=O)c2ccccc2)c1	HEK293 tox inconclusive, NPR1 antag 12.6µM | NPR1 antag cnf inconclusive | Npr2 selectivity inconclusive | FLuc inh counter inactive | GloSensor cGMP inconclusive
O=C(c1ccccc1OCC1CCCN(Cc2ccc(F)cc2)C1)N1CCCCC1 (centres undefined)	HEK293 tox inconclusive
Cc1cccc(C)c1-c1nnc2ccc(C(=O)NCC3CC3)cn12	none (no result: Luciferase inh, NPR1 antag)
Cc1ccc(OCC(=O)N2CCC(Cc3nc(-c4ccccc4)no3)CC2)cc1	HEK293 tox 39.8µM, NPR1 antag 12.6µM, 3T3 cytotox inconclusive | NPR1 antag cnf 15.3µM | Npr2 selectivity 15.3µM | FLuc inh counter inactive | GloSensor cGMP 12.2µM
COc1ccc(CC(=O)Nc2ccc3c(c2)CN(Cc2cccc(OC)c2OC)C(=O)C(C)O3)cc1 (centres undefined)	none
